Outcome data for two molecules are collected here from PubChem BioAssay AID2707 (National Center for Advancing Translational Sciences (NCATS), 2010).

This is one part of the list. The source made the active and inactive calls.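 How the source made its calls: active means potency below 100 µM; inconclusive means dose-dependent response but potency above 100 µM; inactive means the rest.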

Sequence of 4'-phosphopantetheinyl transferase ffp (Bacillus subtilis) (Q9F4F7 whole entry, looked up): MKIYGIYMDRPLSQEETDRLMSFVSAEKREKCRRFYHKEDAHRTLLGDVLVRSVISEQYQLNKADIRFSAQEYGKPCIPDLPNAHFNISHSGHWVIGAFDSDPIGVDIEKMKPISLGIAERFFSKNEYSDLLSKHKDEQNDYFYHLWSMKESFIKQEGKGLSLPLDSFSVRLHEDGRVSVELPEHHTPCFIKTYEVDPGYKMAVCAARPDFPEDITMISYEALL

In the assay the target is 4'-phosphopantetheinyl transferase ffp (Bacillus subtilis) (UniProt Q9F4F7). Nature of the assay: Gel-Based Assay for Inhibitors of Bacillus subtilis Sfp phosphopantetheinyl transferase (PPTase). Particulars: purified Sfp, gel-based phosphopantetheinylation read-out. An excerpt:
The covalent attachment of a phosphopantetheinyl (4'-PP) arm to a variety of synthases and other proteins is a key posttranslational protein modification. The 4'-PP is installed on the proteins post-translationally from coenzyme A (CoA) on a conserved serine residue by action of phosphopantetheinyl transferase (PPTase) enzymes. Phosphopantetheinylation is essential for synthase activity, and removal of the PPTase gene precludes natural product synthesis in microorganisms, or in the case of fatty acid biosynthesis, renders the organism unviable. PPTase enzymes belong to a distinct structural superfamily. Within bacteria, these enzymes are grouped into two classes based upon primary structure, the AcpS-Type and Sfp-Type PPTases. […]
In this assay, compounds were evaluated by monitoring of fluorescence transfer to whole carrier protein substrates via polyacrylamide gel electrophoresis. […]
A DMSO solution of confirmed hits (0.5 microL) was added to a 1.33X enzyme solution (15 microL, containing 26.6 nM Sfp, 66 mM HEPES, 13.3 mM MgCl2, 0.0133% NP-40, 0.133% BSA, pH 7.6). […] Following the run, gels were imaged with a Chemi-Doc Plus imager (Bio-Rad, Hercules, CA) and band intensity quantified using the ImageJ software package. […]
Take `Cc1nn2c(c1-c1ccccc1)N=C(c1ccco1)CC2c1ccccc1` (configuration not stated): the outcome was inactive.
With `CCCOC(=O)Nc1sc2c(c1C(=O)OCC)CCC2` the entry was “inactive”.
